In the supplement of paper PMC3334620:
Whole data set: some 33,000 sequences, median “E-score (-0.5 to 0.5)” near -8e-05, cut for the highest 2% near 0.23. Many of the other results were omitted from the sample, so the highest values are more common in it than they were.

What follows are sequences tested against T1, Nrg2 (UniProt P38082) (assay: PBM E-score (8-mer binding enrichment) (E-score (-0.5 to 0.5)); higher = stronger / more preferred TF binding). Conditions: protein concentration: 100 nM; construct: GST-full length.
T1 sequence: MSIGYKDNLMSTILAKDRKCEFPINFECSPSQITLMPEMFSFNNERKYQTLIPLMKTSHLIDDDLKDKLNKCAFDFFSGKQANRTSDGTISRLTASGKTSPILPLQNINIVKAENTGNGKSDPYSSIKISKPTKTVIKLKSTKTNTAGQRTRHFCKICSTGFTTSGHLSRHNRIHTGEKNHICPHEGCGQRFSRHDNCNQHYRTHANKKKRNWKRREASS
Method: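 Universal 'all 10-mer' protein binding microarrays (Agilent AMADID 015681) probed with GST-tagged S. cerevisiae TFs (full-length or DBD) made by in vitro transcription/translation (PURExpress), about 100-200 nM. Bound TF was detected with fluorescent anti-GST. Each ungapped 8-mer (which stands for itself and its reverse complement) is scored by the PBM enrichment score (E-score), a modified Wilcoxon-Mann-Whitney statistic from -0.5 to +0.5, computed with the Universal PBM Analysis Suite. Scale: above 0.35 generally sequence-specific binding.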

Sequence | PBM E-score
ACGCGCAG | 0.025
CAATTTCC | 0.108
AATAAATA | 0.246
TACCCTCA | 0.00099
GGCCAACC | 0.0203
CCAGGGAC | 0.366
AACCCCAG | 0.237
ATAAGAAC | 0.36
ACCCACCC | 0.243
AACAAGTT | -0.0278
TCCTGAGA | -0.0364
TGGTGAAA | -0.0676
GGAAGCAA | -0.0162
CCCTGTGA | 0.059
CCCAGGGA | 0.124
GTCCAGTA | -0.0597
ACTAGCTA | 0.0559
CGGGTAAG | -0.13
GGTTCAGA | 0.0397
AGAAACTG | 0.0813
CTCGGAGA | 0.0113
AGGCTAGC | -0.223
AAATTCCA | 0.254
CACCGTGA | -0.113
AGCGATCG | 0.24

Sequence | PBM E-score
AGAGGGAC | -0.0381
AAGACCCT | 0.291
AAATCTTG | 0.0495
AAACAAAC | -0.0324
CCGGGCAC | -0.16
ATTGCGTC | 0.237
GCCCCTTA | 0.114
TCCAGAGA | -0.144
ACTCTTTA | -0.0446
TCCTAAAA | -0.251
GTATTATA | 0.254
ATATTATA | 0.0282
GATCCAAC | -0.0228
GAATTCCA | 0.188
ATGTGCAC | 0.0387
TAAGAACA | 0.26
AGGGGGTC | -0.163
AATGCAAT | -0.287
CGCATATC | 0.293
AAATCAGA | 0.129
CGGAACCG | -0.162
AATAAATG | 0.158
GTCTTGCA | 0.0101
AATACTAC | 0.0385
ACAAGGAC | -0.0546

Sequence | PBM E-score
AACCCTTG | 0.194
GATAGAGA | -0.0171
ATCATTTC | 0.242
ACTCCAGC | -0.0193
ACACTCTC | 0.104
ACTGTGGA | -0.109
CTGGACCA | -0.0552
TATTAGAA | 0.249
ATGGAATC | 0.267
AGCAAATC | 0.147
ATGGTTCG | 0.109
ATTTGCTC | 0.156
ATAGGTTA | -0.00463
AAGTACTC | -0.0318
CATAAGAA | 0.254
ATTGATTC | 0.244
TCCATCGA | -0.021
GATGAAAA | 0.0467
AACCCTGC | 0.134
ATACAACC | -0.00323
CCCGCGGG | 0.278
ATTCGTTC | 0.28
TAATAATA | 0.0963
AGACCCTG | 0.431
ACGTCTTG | -0.0332

Sequence | PBM E-score
ATTCCACA | 0.243
AGGGTCGG | 0.0394
AGCAGTGC | -0.287
AAAAGGCC | -0.197
ATTGCAGC | 0.0702
CGGTGGCC | 0.0203
ATATTATG | 0.304
CATATCGA | 0.118
AAGGGAGC | -0.187
GGCCCTGA | 0.24
ATTCCACC | 0.0335
TGAGGACA | 0.0644
ACCCTAAC | 0.116
ACTAAGGG | 0.0502
CCCATGGG | 0.323
GGGCCCAC | 0.203
CACAGCCA | -0.0609
ATTAAACC | 0.199
TCGAACAA | 0.259
ACTCTAGA | -0.0152
CGTCCTTA | -0.0686
AATGGCCA | -0.0344
ATTGGAGG | -0.149
CAAACGCG | 0.0917
ATCGATTA | 0.0753

Sequence | PBM E-score
ATGCGCAA | 0.182
TACTGAAA | 0.242
ATTTAATA | 0.247
AAACCCAC | 0.218
CTTGCGTC | -0.00183
CAAAGGCA | -0.173
ATCTGCTC | -0.0264
CTACAGGC | -0.0785
ATAAATAC | 0.283
CCGTGGAA | -0.00678
ACACTGCT | -0.0746
CTCGATTA | 0.251
CATACTGA | 0.135
TCTCGCAA | -0.0499
CCAACTAC | 0.0973
ACGCAGCT | 0.0108
AATATAGT | 0.206
ATTGATAA | 0.0942
CCTCTCCA | -0.343
CTATACAA | -0.0419
GCTAACAA | -0.0183
ACCATCTC | 0.0848
AACAAGTA | -0.0255
CATGCTAG | -0.00401
ATAGATCG | 0.0393

Sequence | PBM E-score
CTTTGGAA | -0.152
CAACACTA | 0.147
ATAATAAA | 0.224
CGAAATCC | 0.199
CACGCGCA | -0.0169
CTCCCTGA | 0.0641
ATCGAAGA | 0.193
CGGGTCGA | -0.181
ATTTACAA | 0.0879
ATATGATG | 0.0173
AATAATAG | 0.0626
AAGGGTAC | 0.165
CCGCAGAC | -0.105
ATGCTCGG | 0.117
CATGGTTC | 0.0101
ACAGAATA | 0.148
CCTCTTGA | 0.0273
CTGCACCA | -0.0673
AAAACGCG | 0.285
CGCGAACA | 0.264
CTTTGGGA | -0.076
CTACTATC | 0.247
CAGGGTAA | 0.215
GTTTAATA | 0.198
AATTCAAC | 0.256

Sequence | PBM E-score
AGTCCAAC | 0.0694
ATTAACAC | 0.246
AGCAATAC | 0.12
GACCCTAA | 0.237
CCCATACG | -0.0789
ATCTTTGC | 0.133
TATCCTGA | 0.202
ATCCCTTA | 0.0558
GCGCACGA | 0.238
TAGTAAGA | 0.107
AGGCTTCC | 0.0147
GCAAGTGA | -0.0727
GCCTGTAA | -0.225
ATATATTA | 0.245
CATGTAGG | 0.092
AACTTTGA | -0.0178
AAGTATGA | 0.0335
CAGCCAGG | 0.0441
GGGGTCTA | 0.203
GAAAGGCA | -0.0231
AGGCGCCG | -0.0298
CTCGGTCA | -0.0604
AAACAATA | 0.261
TGCGCGCA | 0.211
CGGGCTAC | -0.0936

Sequence | PBM E-score
AAATCGAC | 0.237
CGAGTGCA | 0.0846
AATTGGGT | 0.26
CCGCAGAA | 0.245
TACCGCGA | 0.0041
ATATGGCA | 0.00508
CGAGGGCC | -0.0174
GGCGGGCA | -0.0772
AAAGGGCG | 0.0812
ACTATGAG | -0.0885
AACAGGGC | 0.283
CAGATGAA | 0.026
TTAATAAA | 0.201
AGACGTCA | -0.0442
ATCCCCTA | 0.0411
AAAGTAGT | 0.0374
ACTTTAAA | 0.0738
GAAAAGTC | -0.0781
CAGGTCAC | -0.271
ACAGTTTC | 0.259
CCGGCGAA | 0.0927
AATACTAT | 0.0268
AGCGCGGC | 0.0579
CAACCGCC | 0.0219
AGAAGTAC | -0.0369

Sequence | PBM E-score
ACCCCTAG | 0.153
ACGGATTG | 0.168
ACACAGGA | -0.0296
GCGGAATA | 0.0652
CGTCGAAA | 0.075
ACCTATAA | -0.112
GCCGCATA | 0.231
CTTTCACC | -0.0112
CCCTGAAA | 0.305
ACATAGTA | 0.0458
CAAGGGTG | 0.0522
CTATATTA | 0.229
ACGAAACA | 0.0539
AATCCTGC | -0.00651
ATATAACC | 0.145
CTCTGACC | -0.127
CAACTTAG | 0.221
CGTTCACC | -0.11
AACGGCAT | 0.23
